In ChEMBL document CHEMBL4513216, “Probing the Open Global Health Chemical Diversity Library for Multistage-Active Starting Points for Next-Generation Antimalarials” (ACS Infect Dis, 2020) one finds INHIBITION data, which are given here for 69 compounds.

Out of some 69,000 compounds screened, about 8,600 (12%) showed an effect of 50% or more. What follows is part of a selection rich in strong results, with near analogues and random picks from the rest.

For the experiment, the system named is Plasmodium berghei. Briefly: Screen against P. berghei liver stage (PbLuc), transformed with Luciferase, at 10uM. The following applies: tested at 10 uM. It counts as functional, HepG2.
With `O=C(NC1CCCN(c2ccccc2Cl)C1)c1c[nH]nn1` (centres undefined), the INHIBITION turned out to be 21.1%.
Consider `OCCCN1CCOC(c2ccc(F)cc2)C1` (centres undefined), for which the INHIBITION is recorded as 30.2%.
Consider `Cc1nc(CN2CCC3(CCN(Cc4cnn(C)c4)C3)C2=O)cs1` (centres undefined), for which the INHIBITION is reported as 25.3%.
The value for `CC(NC(=O)N1CCSC(C)(C)C1)c1noc(-c2ccccc2)n1` (centres undefined) was 38.3%.
Regarding `CC(C)n1cc(C(=O)NCCc2cn3ccsc3n2)cn1`, the INHIBITION is listed as 8.48%.
As to `Cc1cccc(NC(=O)N2CCC3(CC(=O)N(c4ccsc4)C3)C2)c1` (centres undefined), the INHIBITION was 12.4%.
The value for `CC(=O)Nc1cccc(CNC(=O)N(C)Cc2ccccc2)c1` was -25%; that for `O=C1CSCN1CC(=O)N1CCCC1c1nc2ccccc2s1` (centres undefined) was 32.3%; that for `COCCCC1CCCCN1C(=O)c1ccc(SCCO)cc1` (centres undefined) was 52.6%.
The value for `CCc1nnc(CN(C)C[C@@H]2CCCN3CCCC[C@H]23)o1` was 5.46%; that for `O=C(NCc1nnc2n1CCC2)N1CCc2sccc2C1` was -8.11%.
With `c1cc(CNCc2ccc(Cn3cncn3)cc2)c2c(c1)OCCO2` the figure was 16%.
For `CCc1nc(C)c(C(=O)NCCNc2ncccn2)s1`, the INHIBITION amounted to 29.1%.
The value for `O=C(c1ccnc(-n2ccnc2)c1)N1CCCC(n2cccn2)C1` (centres undefined) was 36.1%; that for `CCC(=O)Nc1ccc(OCC(=O)N(C)C(C)c2ccon2)cc1` (centres undefined) was 10.7%.
The value for `O=C(NCc1nncn1C1CC1)c1cccnc1Oc1ccccc1` was 25.6%; that for `COc1ccc(C2(C(=O)N3C[C@@H](C(=O)O)[C@H](C(C)C)C3)CC2)cc1` was -17.3%; that for `Cc1cc(C)n(CCC(=O)N2CCCC(n3cncn3)C2)n1` (centres undefined) was 64.7%.
The value for `CCN(CC1CN(Cc2ccn(C(C)C)n2)CCO1)c1cccnn1` (centres undefined) was 54.3%; that for `COc1ccc(F)cc1CSCC(=O)N(CCC#N)CCC#N` was -28.8%.
Consider `CCn1nc(C)c2nc(C(C)C)nc(NCC(=O)N3CCOCC3)c21`, for which the INHIBITION was found to be 48.2%.
For the compound `O=C1C[C@H]2[C@H](CCN2C(=O)c2cc[nH]n2)N1Cc1cccnc1`, the INHIBITION was 40.8%.
With `Cc1cnn(CCNCC(O)COc2ccc(F)cc2)c1` (centres undefined) the figure was 54.4%.
As for `COc1ccc(C(=O)N2CC[C@H](CO)[C@H](O)C2)c(C)c1`, the INHIBITION is given as 16.8%.
`O=C(N1CCCC1)N1CCc2ncnc(C3CCOC3)c2CC1` (centres undefined): the INHIBITION is reported as 31.8%.
With `O=C(O)c1cc(C=Cc2ccc3ccccc3c2)ncn1` the figure was -57%; with `CC(=O)N1CCc2nnc(C3CCCCN3CC3CCCCC3)n2CC1` (centres undefined), 42.4%.
The value for `COCCNC(=O)NC1(c2nc(-c3ccncc3)no2)CCCCC1` was 56.3%.
In the case of `CC1CCN(C(=O)CSc2nc3c(cnn3CCO)c(=O)[nH]2)CC1`, the INHIBITION is recorded as 38.6%.
Turning to `Cc1cccc(N2CCN(CCC(=O)NCc3ccc(C)s3)CC2)c1`, the INHIBITION is 71.2%.
In the case of `CCC(CC)NC(=O)c1ncn2c1CN(CC)S(=O)(=O)c1ccccc1-2`, the INHIBITION is on record as 52%.
As to `CC(C)(C)c1nccc(N2CCCCC2CNS(C)(=O)=O)n1` (centres undefined), the INHIBITION is given as 16.6%.
The value for `CN(C)C(=O)c1nc(-c2ccc(S(C)(=O)=O)cc2)c2ccccn12` was 17.6%; that for `Cc1nccn1-c1ccc(=O)n(CCNC(=O)c2cccs2)n1` was 18.7%.
As for `CN(Cc1noc(C2CC2)n1)C1CCN(Cc2ccc(F)c(F)c2)C1` (centres undefined), the INHIBITION is listed as -19.945%.
The value for `CCCOc1cc(CNC(=O)Nc2cccc(C(C)=O)c2)ccn1` was 16.6%; that for `c1cnc(N2CCCn3nnc(COCC4CC4)c3C2)nc1` was 18.7%; that for `COc1ccc(F)c(F)c1C(=O)N1C[C@@H](CN(C)CCO)[C@@H](CO)C1` was -1.38%.
With `CCc1ccc(CN2CCCCC2c2n[nH]cc2-c2cc(C)no2)cc1` (centres undefined), the INHIBITION is 66.6%.
As to `O=S(=O)(c1cccnc1)N1CCN(CC(O)c2ccccc2)CC1` (centres undefined), the INHIBITION was determined as 83.4%.
As for `O=C(NCC1CC1)C1CCC2(CCN(C(=O)c3ccco3)CC2)O1` (centres undefined), the INHIBITION amounted to -25.8%.
The value for `Cc1nccc(NCc2cncc3c2CCN(S(C)(=O)=O)C3)n1` was 59.3%.
For `Cc1cc(C)n(-c2ccc(C(C)NS(=O)(=O)CCCS(C)(=O)=O)cc2)n1` (centres undefined), the INHIBITION was 47.4%.
The value for `COC(=O)C(CNC(=O)Nc1nncs1)Cc1cccc(C)c1` (centres undefined) was 76.8%.
Turning to `COCC(=O)N1CCN(Cn2nc(C)c(Br)c2C)CC1`, the INHIBITION is -36.4%.
With `NC(=O)CN1CCN(C(=O)c2cc(Cl)cc3cccnc23)CC1` the figure was 13.4%.
The value for `CN(C)S(=O)(=O)c1ccc(CSCC(=O)NC(C)(C)C)o1` was 17.9%; that for `COCC(=O)NCc1cc2n(n1)CCCN(Cc1ccccc1SC)C2` was -46.2%; that for `O=C(CCn1cccn1)N1CC[C@@H](c2ccc3ccccc3c2)[C@H](O)C1` was -28.9%.
With `c1cnnc(-c2noc(CCN3CCCO3)n2)c1` the figure was -8.51%.
For the compound `O=C(CO)N1CCCn2nnc(Cn3cccn3)c2C1`, the INHIBITION is 12.1%.
As to `Cc1cc(C)nc(N2CCN(C(=O)c3ccc(C4CCCO4)s3)CC2)n1` (centres undefined), the INHIBITION worked out at 36.8%.
With `Cn1ccc(CN2CCN(CC3CC3)CC2)cc1=O`, the INHIBITION turned out to be 21.5%.
With `Cc1cccc(C(C)(C)CNc2cn[nH]c(=O)c2Cl)c1` the figure was -5.92%; with `Cc1ccc(CN2Cc3ccccc3OC3(CCC(CO)CC3)C2)s1` (centres undefined), 67.9%.
`CNC(=O)C1CCN(c2ncc3c(n2)CCN3c2ccccc2)C1` (centres undefined): the INHIBITION was -105%.
With `CC(C)Oc1ncc(C(=O)N2CCc3ccc(O)cc3C2)cc1Cl` the figure was 77.1%.
With `Cc1noc(CN(C)CC(c2cccs2)N2CCOCC2)n1` (centres undefined) the figure was 35.9%; with `Cn1cc(C(=O)NCc2cncc3c2CCN(S(C)(=O)=O)C3)cn1`, 38.5%.
With `CCn1nc(C)c(C(=O)N2CCC(Nc3ccc(C)nn3)CC2)c1C` the figure was 17.5%; with `c1nc(CNC2CCOCC2)c2n1CCCN(CC1CC1)C2`, 45.1%; with `COCCN1CCC2(CCCN(Cc3ccoc3)C2)C1=O` (centres undefined), 8.74%.
Regarding `CN1CC2(CCN(C(=O)CCCOCc3ccccc3)C2)OC1=O` (centres undefined), the INHIBITION was 12.4%.
With `CC(C)N(CCCNC(=O)C1CC1)S(C)(=O)=O`, the INHIBITION is listed as 5.91%.
The value for `COc1c(C2CCCN2C(=O)c2ccnc(C)n2)c(C)nn1C` (centres undefined) was 3.73%.
For the compound `CNC(=O)[C@@H](c1ccccc1)N1CCC[C@H]1C(=O)NC1CCCCC1`, the INHIBITION is recorded as 30.9%.
With `COc1ncccc1CNc1snc(Cl)c1C#N` the figure was 54.3%; with `CCCNC(=O)CNc1cc(C#N)ccc1OCC`, 60.5%; with `CC(C)NC(=O)C1CN(C(=O)Nc2cccc(F)c2)CC12CCOCC2` (centres undefined), 17.1%.
